# Bioassay records deposited in PubChem BioAssay by National Center for Advancing Translational Sciences (NCATS).
# This is a sample that favours compounds with a hit; in the whole collection about 7.9% have one here.
# MCF10A rereplic = A quantitative high throughput screen for small molecules that induce DNA re-replication in MCF 10a normal breast cells; Potency, µM (titrated, usually from 46.1 µM), for inactives: at the top dose activity, positive = re-replication, usual class: activators; actives 2.9% (n = 350,000); MCF 10A DNA re-replication, Hoechst nuclear intensity, 48 h; further: % of control where 0% means no effect; nearly all actives have a fitted effect of over 50% in size
# HT1080-NT tox = qHTS for induction of synthetic lethality in tumor cells producing 2HG: qHTS for the HT-1080-NT fibrosarcoma cell line; HT-1080-NT fibrosarcoma viability, CellTiter-Glo ATP luminescence, 48 h; Potency, µM (highest dose often 46.1 µM), without a hit: at the highest dose activity, negative = less viability, usual class: cytotoxic; actives 1.6% (n = 360,000);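 further: NT is the 2HG producing partner of a matched IDH1 knockdown line; 0% = DMSO-treated cells and -100% = media-only wells without cells; nearly all actives have a fitted effect of over 55% in size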
#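 Luminescent CellTiter-Glo readout after 48 hours of compound exposure at 37 degrees C defined viability of HT-1080-NT cells. Activity was normalized to DMSO wells and cell-free media wells; concentration-response curves were fitted and assigned curve classes.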
# SW480 rereplic = A quantitative high throughput screen for small molecules that induce DNA re-replication in SW480 colon adenocarcinoma cells. Potency, µM (titrated, usually from 46.1 µM), inactives show top-dose re-replication activation, usual class: activators. actives 1.8% (n = 340,000). AID 624297, 2012. SW480 DNA re-replication, Hoechst DNA content imaging, 48 h; further: % of control where 0% means no effect; nearly all actives have a fitted effect of over 55% in size
#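 First, 250 cells per well were seeded. Next, compound or vehicle (23 nL) was pinned in, plates sat 48 hr at 37 C. Finally Hoechst was added for 40 min before fluorescence scanning.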
# HT1080 IDH1KD tx = qHTS for induction of synthetic lethality in tumor cells producing 2HG: qHTS for the HT-1080-IDH1KD cell line; HT-1080 IDH1 knockdown viability, ATP luminescence, 48 h; Potency, µM (series often up to 46.1 µM), for the others: at the highest dose activity, negative = toxicity, hits mostly cytotoxic; actives 2% (n = 360,000); AID 686971, 2013;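 further: 0% = DMSO wells and -100% = cell-free medium wells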
#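 Knockdown cells (IDH1KD HT-1080) received compounds 2 h after plating at 750 cells/well and were kept 48 h at 37 °C in 5% FBS RPMI. A CellTiter-Glo luminescence read gave % activity for curve fitting.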
# KB-V1 cytotox = qHTS assay for MDR1-selective chemotherapeutics: Primary screen using the drug-selected MDR subline cells KB-V1. Potency, µM (series often up to 46.1 µM), usual class: cytotoxic. KB-V1 MDR cells viability, CellTiter-Glo, 72 h. actives 3.4% (n = 400,000); further: on the % scale 0 is the no-effect control and ±100 the full control effect; nearly all actives have a fitted effect of over 60% in size
#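 Readout: CellTiter-Glo luminescence, 10 min after addition. Cells: KB-V1 MDR subline, 72 h at 37 degrees C with compound. Analysis: corrected, normalized data fitted to concentration-effect curves.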
# KB-3-1 cytotox = qHTS assay for MDR1-selective chemotherapeutics: Primary screen using the parental adenocarcinoma cell KB-3-1. KB-3-1 viability, CellTiter-Glo ATP luminescence, 72 h. Potency, µM (highest dose often 46.1 µM), actives largely listed as cytotoxic. actives 1.4% (n = 400,000). AID 1347075, 2019; further: on the % scale 0 is the no-effect control and ±100 the full control effect; nearly all actives have a fitted effect of over 60% in size
#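 Cytotoxicity measured as CellTiter-Glo luminescence after 72 h at 37 C. Compound titrations were pinned onto drug-naive KB-3-1 parental adenocarcinoma cells grown in DMEM with 10% FBS, and normalized data fitted to concentration-response curves.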
# * hit, by the source's call; i = inactive; u = inconclusive; x = no result shown; ! = not confirmed by another sample; [ ] = another dose, or the depositor's remark. The call rests on the fitted dose curve; in most records, active means well fitted curve in the direction sought with a large enough effect; inconclusive means small, poorly fitted or top-dose-only effect, or another doubt; inactive means no such curve, though single readings can be large; an effect the other way counts as inactive or inconclusive. Potency means the concentration at half of the fitted maximal effect.
SMILES,MCF10A rereplic,HT1080-NT tox,SW480 rereplic,HT1080 IDH1KD tx,KB-V1 cytotox,KB-3-1 cytotox
CCn1nc(NC(=O)c2ccccc2)c2cc3cccc(C)c3nc21,6.51µM*,-17.7%,11.6µM*,-29.1%,i,i
Cc1ccc(C)c(N2CCN(C(=O)c3ccc4c(c3)c(C)c(C)n4C)CC2)c1,5.17µM*,u,u,u,i,u
C=CCNc1nc(NCc2ccc(NC(C)=O)cc2)c2sc(-c3ccccc3)cc2n1,x,18.4µM*,x,-21.4%,u,u
CCC1CCCCN1c1nc(-c2cccc(OC)c2O)nc2ccccc12 (centres undefined),u,-25.2%,u,-5.7%,i,i
CCOC(=O)Nc1sc2nc(C)cc(C)c2c1-n1cccc1,26.6%,-26.1%,-0.6%,-29.2%,18.4µM*,u
COc1ccc(-n2cc(-c3ccccc3)c3c(N4CC(C)OC(C)C4)ncnc32)cc1 (centres undefined),23.1µM*,u,14.5%,23.1µM*,u,i
O=C(NCCN1CCOCC1)c1noc2c1CCc1ccccc1-2,-2.2%,5.1%,-15.5%,-16.1%,11.6µM*,i
COc1ccc(C)cc1N1C(=N)/C(=C2/Nc3ccccc3S2)C(c2ccccc2)C1=O (centres undefined),23.1µM*,-13.5%,u,-11.4%,20.6µM*,u
CCC(CO)Nc1ncnc2c1cnn2-c1ccc(Cl)cc1 (centres undefined),9.3%,-6.4%,-1.1%,-1.9%,i,i
COc1cc(OC)cc(C(=O)Nc2sc3c(c2C(N)=O)CCC3)c1,0.581µM*,-8.6%,u,2.3%,i,i
COc1ccc(OC)c(/C=C/c2nc3ccccc3nc2C)c1,x,x,x,x,u,i
Nc1ccc(N(CCO)CCO)cc1,-3.3%,-15.2%,-1.7%,-7.5%,i,i
COc1ccc(S(=O)(=O)CC(=O)c2cc(C)c(O)c(C)c2)cc1,u,-0.2%,-3.1%,1.4%,i,i
Cc1ccc(C)c(S(=O)(=O)N2CCN(c3ncccn3)CC2)c1,2.6%,18.4µM*,2.2%,u,u,u
CC1C(=O)C(C)C(c2ccc(Br)cc2)NC1c1ccc(Br)cc1 (centres undefined),23.1µM*,0.2%,u,-10.8%,i,i
CC1=CC(C)(C)N(C(=O)CCl)c2cc(C)ccc21,-3.6%,-12.1%,2.0%,-4.2%,i,i
CCC(c1nnnn1C(C)(C)C)N1CCN(Cc2ccccc2OC)CC1 (centres undefined),1.6%,-3.1%,-0.3%,1.3%,i,i
COc1ccc(C(C)=O)cc1CS(=O)(=O)CC(=O)NCCc1c[nH]c2ccccc12,2.0%,2.1%,-46.1%,-0.5%,i,i
CCOc1cc(-c2c(C#N)c(N)nc3c2CCCC3C)ccc1O (centres undefined),u,u,u,u,18.4µM*,u
COc1ccc(OC)c(N(CC(=O)N2CCC(C)CC2)S(=O)(=O)c2ccc(OC)c(OC)c2)c1,0.5%,11.5%,10.7%,0.5%,i,i
O=C(COc1coc(CN2CCc3ccccc3C2)cc1=O)Nc1cccc(F)c1,15.6%,-8.2%,-0.3%,-5.8%,i,i
CCCCC(=O)OC1CCC2C3CCc4cc(O)ccc4C3CCC12C (centres undefined),u,u,u,u,u,i
